# ChEMBL document CHEMBL3988442, “University of Dundee, Small-Polar-MMV Screening Library” (2021)
# Out of some 48,000 compounds screened, about 13,000 (27%) showed an effect of 50% or more. The list shows a part of the results.
# Tested on: Wolbachia pipientis
# Assay: Anti-Wolbachia Cell-Based Screen
# Format: functional
# Parameters: scale not given: in the data most compounds retested in dose-response had high values
# Conditions: 5 µM
row,SMILES,Percent Effect
1,CC(C)(NCc1cccc(O)c1)c1ccc2c(c1)OCO2,4.523%
2,c1ccc(-c2cc(NCCCC3CCOC3)n3nccc3n2)cc1 (configuration not stated),-17.54%
3,Cc1ccc(N2CC[C@H](OCC3CC3)[C@@H]2Cc2cnn(C)c2)nn1,1.399%
4,Cc1cncnc1C1CCN(C(=O)CN(C)C)CC1,107.4%
5,Cn1ccnc1CN1CCC(CCC(=O)Nc2ccccc2Cl)CC1,11.71%
6,CCS(=O)(=O)N1CCC(c2nc3ccc(-c4ccccc4)cn3n2)CC1,-9.682%
7,CN1C[C@H](O)C[C@H]1c1nc(-c2ccc3c(c2)OCO3)no1,-5.095%
8,COc1c(Cl)cc(C(=O)NCc2n[nH]c(C)n2)cc1Cl,1.914%
9,COc1cc(N2CC[C@@H]3O[C@H](C(=O)NCC4CC4)C[C@@H]32)ncn1,97.06%
10,CS(=O)(=O)NC[C@]12COC[C@H]1CN(C(=O)CCc1ccccc1)C2,-0.4913%
11,NC(=O)c1cnc(-c2ccccc2)nc1CCNC(=O)CN1CCCC1,124.4%
12,O=C(CN1CCC(N2CCNC2=O)CC1)NCC(F)(F)F,-6.225%
13,CCC(CC)NC(=O)c1cccnc1N1CCCC1c1ccccn1 (configuration not stated),119.8%
14,CC(C)Nc1nc2c(c(NC3CC3)n1)CCN(Cc1nccn1C)CC2.O=C(O)C(F)(F)F,5.459%
15,CCOc1ccc(Cl)cc1CCNC(=O)N1CCCC(CO)C1 (configuration not stated),2.242%
16,CCOc1ncccc1CNC(=O)c1csc(Br)c1,-22.46%
17,COc1cc(OC)cc(N2CCC(NCc3occc3C)C2=O)c1 (configuration not stated),-29.36%
18,CCCN1CCN(C(=O)C(C)n2cc(Br)cn2)CC1 (configuration not stated),6.17%
19,Cc1cccc(C(=O)N2CCn3c(CN4CCN(C)CC4)cnc3C2)n1,-13.05%
20,Cc1noc(C)c1CN(C)Cc1csc(-c2ccccc2F)n1,6.793%
21,N#Cc1cccc(N2CCCC3(C2)CN(c2ncc(F)cn2)CCO3)n1.O=C(O)C(F)(F)F (configuration not stated),-18.06%
22,O=C(c1ncc(F)cc1F)N1CCC(c2ncc[nH]2)CC1,114.8%
23,Cc1nc(N2CCCC(OCc3ccccn3)C2)c2c(C)noc2n1 (configuration not stated),99.09%

row,SMILES,Percent Effect
1,CCCc1cc(C(=O)NCCCn2nnc3ccccc32)no1,2.161%
2,CC(=O)NCC(=O)N1CCn2cc(CN(C)Cc3ccco3)nc2C1.O=C(O)C(F)(F)F,-4.865%
3,COC(=O)C(CNC(=O)Nc1nncs1)Cc1ccc(F)cc1 (configuration not stated),5.054%
4,COC(=O)c1ccc(Cl)c(S(=O)(=O)Nc2ccc(F)c(C(N)=O)c2)c1,-0.6488%
5,Cc1ncsc1C(=O)N1CCN(CCC(C)C)CC1,114%
6,O=C(CCCn1ccnc1)N[C@H]1CN(C2CCCC2)C[C@@H]1C1CC1,-1.542%
7,Cc1ccoc1C(=O)N1CCCC2(CCCN2S(C)(=O)=O)C1 (configuration not stated),-9.811%
8,CCn1cc(NC(=O)NCC(O)c2ccccc2)cn1 (configuration not stated),-11.2%
9,CN(Cc1ccco1)Cc1ccccc1CNC(=O)c1ccc[nH]1,22.22%
10,CNc1cc2c(nn1)CCN(C(=O)c1ccc3c(c1)CCC3)C2,114.4%
11,COc1ccc(C(=O)N2CCCC(n3cncn3)C2)nn1 (configuration not stated),89.87%
12,Cc1cc(C(=O)N2CCn3cnc(COCC4CC4)c3C2)no1,-11.47%
13,CCN(CC)[C@@H]1CN(Cc2cnn(C)c2)[C@@H]2COC[C@H]12,6.266%
14,CN(Cc1ccc(F)cc1)CC1(O)CCN(C(=O)c2ccsc2)C1 (configuration not stated),101.4%
15,Nc1nc(C2CCN(C(=O)c3cnccn3)CC2)cs1,113.4%
16,CCCn1c(C)c(CC(=O)N(C)CCOC)c2c1CC(C)(C)CC2=O,-2.271%
17,CSCCC(O)C(=O)N1CCC(OCc2cccnc2)CC1 (configuration not stated),-3.942%
18,COCCN1CCCn2cnc(CN(C)C(C)C)c2C1.O=C(O)C(F)(F)F.O=C(O)C(F)(F)F,1.891%
19,COCC1CC2(CCN(CC3CC3)CC2)CN1Cc1csc(C)n1.O=C(O)C(F)(F)F.O=C(O)C(F)(F)F (configuration not stated),2.06%
20,CCN1CCCC1CNCc1cc2cc3c(cc2[nH]c1=O)OCCO3 (configuration not stated),90.42%
21,Cc1cnn(C2CN(Cc3nc(-c4ccccc4C)no3)C2)c1,81.63%
22,CN(C)CCn1c2c(ccc1=O)CCN(Cc1ccncc1)CC2,102%
23,CNC(=O)C1CCC(NC(=O)N(C)Cc2c(C)noc2C)CC1 (configuration not stated),3.279%

row,SMILES,Percent Effect
1,O=C(NCc1cc[nH]n1)N(CCCO)C1CCc2ccccc21 (configuration not stated),9.826%
2,Cc1ccc(CN2CC(O)CN(C(=O)C3CC3)CC2=O)cc1 (configuration not stated),98.84%
3,Cl.O=C(NCC1CCC2(CCNCC2)CO1)c1cnccn1 (configuration not stated),3.528%
4,COc1ccc(C(C(=O)O)N2CCN(C3CCCCC3)CC2)cc1OC (configuration not stated),-12.55%
5,Cn1ccc(C(=O)Nc2cccc(-c3ccc4c(c3)CCO4)n2)cc1=O,-14.88%
6,CCc1noc(CN(C)Cc2cc(Br)ccc2OC)n1,4.438%
7,CCN(Cc1cc(Cl)ccc1OC)Cc1cc(C)nn1C,-10.03%
8,CN(CCO)Cc1nnc(C2CCN(C(=O)c3ccccc3)CC2)n1C,8.451%
9,Cc1nc2c(s1)C(N(C)C(=O)NCCCC(C)(C)CO)CCC2 (configuration not stated),-8.844%
10,Cc1ncc(S(C)(=O)=O)c(C2CCCNC2)n1 (configuration not stated),6.84%
11,OC(CN1CCCCc2ccccc21)Cn1cccn1 (configuration not stated),-5.145%
12,CN(CCO)Cc1nnc(C2CCN(C(=O)C3CCOCC3)CC2)n1C,-7.962%
13,CCOCC1CN(Cc2ccc(OC)cc2)Cc2nn(C)cc21.O=C(O)C(F)(F)F (configuration not stated),11.5%
14,CCOC(=O)C1CCCN(c2nccc(-n3nc(C)cc3C)n2)C1 (configuration not stated),112.5%
15,CC(C)CN1CCC2(Cc3ccccc3NC2=O)C1 (configuration not stated),2.79%
16,CC(C(=O)N(Cc1ccc(C#N)cc1)CC(F)(F)F)S(C)(=O)=O (configuration not stated),-0.5778%
17,Cc1cc(NCCSc2nccn2C)n2nc(C)c(C)c2n1,108.3%
18,O=C(c1cc(F)cc(Cl)c1)N1CCN(CCO)[C@@H]2CS(=O)(=O)C[C@@H]21,-9.741%
19,Cc1ccc(OC2(C(=O)O)CCN(C(=O)c3nc(C)oc3C)CC2)cn1,-0.6346%
20,Cc1ccccc1[C@@H]1CN(Cc2c(C)noc2C)C[C@H]1C(=O)O,-12.73%
21,Cn1nc(CNC(=O)c2ccc3c(c2)OCO3)c2c1CCOC2,123.8%
